Experimental data as given in PubChem BioAssay AID743255 (National Center for Advancing Translational Sciences (NCATS), 2014).
About 910 (0.23%) of roughly 390,000 compounds were called active. Not shown: some 5% with an inconclusive outcome. Calls come from the whole dose curve; as a rule, active = well fitted inhibition curve with a large enough effect; inconclusive = small, poorly fitted or top-dose-only effect; inactive = no such curve, though single readings can be large or run the other way. The entries come from a sample that favours actives as a whole.

Target: Ubiquitin carboxyl-terminal hydrolase 1 (Homo sapiens) (UniProt O94782)
Sequence (O94782 whole entry, looked up): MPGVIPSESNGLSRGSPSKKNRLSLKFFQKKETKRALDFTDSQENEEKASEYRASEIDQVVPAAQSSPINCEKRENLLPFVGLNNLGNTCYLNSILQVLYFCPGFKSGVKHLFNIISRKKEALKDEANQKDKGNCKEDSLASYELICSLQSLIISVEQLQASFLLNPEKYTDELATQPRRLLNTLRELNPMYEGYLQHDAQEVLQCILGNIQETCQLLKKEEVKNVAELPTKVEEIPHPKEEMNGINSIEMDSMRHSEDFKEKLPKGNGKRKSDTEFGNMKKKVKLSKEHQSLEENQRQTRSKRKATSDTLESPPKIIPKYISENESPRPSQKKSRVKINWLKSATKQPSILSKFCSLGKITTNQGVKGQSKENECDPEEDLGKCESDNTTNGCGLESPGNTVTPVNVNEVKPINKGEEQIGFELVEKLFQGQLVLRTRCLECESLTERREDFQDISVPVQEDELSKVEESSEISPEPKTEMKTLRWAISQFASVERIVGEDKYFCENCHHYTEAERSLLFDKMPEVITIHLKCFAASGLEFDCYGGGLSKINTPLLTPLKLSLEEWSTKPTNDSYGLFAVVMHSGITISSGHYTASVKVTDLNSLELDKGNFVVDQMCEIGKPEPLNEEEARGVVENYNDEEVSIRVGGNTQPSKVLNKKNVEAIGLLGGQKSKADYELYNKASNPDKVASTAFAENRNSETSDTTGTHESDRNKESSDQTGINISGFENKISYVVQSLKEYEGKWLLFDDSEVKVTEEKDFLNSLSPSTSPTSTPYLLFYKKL
Assay: Inhibitors of USP1/UAF1: Primary Screen; note: nearly all actives have a fitted effect of over 60% in size
Details: recombinant USP1/UAF1, Ub-Rhodamine cleavage fluorescence; series mostly up to 57.1 µM
Description: Deubiquitinating enzymes (DUBs) are a class of enzymes that can cleave isopeptide bond formed between the C-terminal carboxylate of ubiquitin and a lysine side-chain amino group on the target protein. Among them, ubiquitin specific proteases (USPs) constitute the largest DUB family. Human USPs are emerging as promising targets for pharmacological intervention because of their connection to a number of human diseases, including prostate, colon and breast cancer (1, 2), pediatric acute lymphoblastic leukemia (3), and familial cylindromatosis (4). The advantage of inhibiting USPs lies in the potential specificity of therapeutic intervention that can lead to better efficacy and reduce nonspecific side effects. In a collaboration between the University of Delaware and the NIH Chemical Genomics Center, a high-throughput screen assay was developed to screen for USP1/UAF1 inhibitors. This miniaturized assay has a fluorescent read-out and is used to screen the NIH Molecular Libraries Small Molecule Repository (MLSMR) in order to identify a small molecule that inhibits USP1. NIH Chemical Genomics Center [NCGC] NIH Molecular Libraries Probe Centers Network [MLPCN] MLPCN Grant: DA030552 Assay Submitter (PI): Zhihao Zhuang, University of Delaware 1. Priolo, C., et al. (2006) The isopeptidase USP2a protects human prostate cancer from apoptosis. Cancer Res 66, 8625-8632 2. Popov, N., et al. (2007) The ubiquitin-specific protease USP28 is required for MYC stability. Nat Cell Biol 9, 765-774 3. De Pitta, C., et al. (2005) A leukemia-enriched cDNA microarray platform identifies new transcripts with relevance to the biology of pediatric acute lymphoblastic leukemia. Haematologica 90, 890-898 4. Kovalenko, A., et al. (2003) The tumour suppressor CYLD negatively regulates NF-kappaB signalling by deubiquitination. Nature 424, 801-805
3 microliters of reagents (buffer in columns 3 and 4 as negative control and 1nM USP1/UAF1 complex in columns 1, 2, and 5-48) are dispensed into Greiner black solid bottom 1536-well assay plates. Compounds are then transferred via Kalypsys pin tool equipped with 1536-pin array (10nl slotted pins, V&P Scientific, San Diego, CA). Following an incubation step of 15 min at room temperature, 1ul of Ub-Rho substrate (150nM final concentration) is added to initiate the reaction. The plates are immediately centrifuged at 1000 rpm for 15 seconds, and subsequently transferred to a ViewLux high-throughput CCD imager (PerkinElmer) wherein kinetic measurements of fluorescence are acquired using 480 nm excitation/540 nm emission filter set (6 reads every 60 seconds, see Table 1). All reagents are diluted in an assay buffer consisting of 50mM HEPES (pH 7.8), 0.5mM EDTA, 0.1 mg/ml BSA, 1mM TCEP, and 0.01% Tween-20.
Potency is the fitted concentration of half-maximal effect.

Potency, inactive:
Cc1ccc(OCC(=O)OCc2cc(=O)n3nc(C4CC4)sc3n2)cc1C
O=S(=O)(NCC(c1ccco1)N1CCOCC1)c1cc(F)ccc1F (configuration not stated)
CC(C)(C)OC(=O)N1CCC(c2c(C(=O)NCc3ccccn3)cnn2-c2ccc(F)cc2)CC1
COc1ccc(C(=O)c2oc3ccccc3c2NC(=O)COc2cccc(C)c2)cc1
O=C(CSc1nc(=O)n(Cc2cccnc2)c2c1CCC2)Nc1ccc(F)cc1F
CCCCS(=O)(=O)c1oc(-c2cccs2)nc1S(=O)(=O)c1ccccc1
COc1ccc(-c2nc(Cn3c(=O)cc(C)c4c(C)nn(-c5ccccc5)c43)c(C)o2)c(OC)c1
Cn1c(COc2ccccc2C(C)(C)C)nc2ccccc21
CCN(C(=O)Cn1cnc2sc(C)c(S(=O)(=O)N3CCN(c4ncccn4)CC3)c2c1=O)c1ccccc1F
CCOC(=O)c1ccc(NC(=O)CSc2nc3c([nH]c4ccccc43)c(=O)n2C)cc1
CCN1CCC(N(Cc2ccc(F)cc2)C(=O)Nc2cc(C)ccc2C)CC1
CCOC(=O)c1ccc(NC2=CC(c3ccc(OCC)cc3)N(c3ccc(C(=O)OCC)cc3)C2=O)cc1 (configuration not stated)
COc1cc(C(=O)N2CCN(c3ccc(Nc4ccc(C)cc4)nn3)CC2)cc(OC)c1OC
COc1cc(OC)c(NC(=O)c2c3c(nn2C)-c2ccccc2SC3)cc1Cl
Cc1cccc(N2CCN(C(=O)CCSCc3ccccc3F)CC2)c1C
COCCNC(=O)c1ccc2c(c1)N(Cc1cccc(Cl)c1)C(=O)c1ccccc1S2(=O)=O
CC1CCN(S(=O)(=O)c2ccc3c(c2)N(CC(=O)NCc2ccccc2Cl)C(=O)CO3)CC1
CCc1nc(-c2cc(S(=O)(=O)N3CCN(c4ccc(OC)cc4)CC3)ccc2OC)no1
Cc1ccc(CNC(=O)CSc2c3c(nc4cc(Cl)ccc24)CCCC3)cc1
CCOc1ccccc1C(=O)NC1(C(F)(F)F)C(=O)Nc2c1c(=O)[nH]c(=O)n2-c1ccc(F)cc1 (configuration not stated)

Potency, active:
CC(=O)N1C(=O)/C(=C2\SC(=S)N(NC(=O)c3ccc(O)cc3)C2=O)c2ccccc21 3.98 µM
COc1ccc2c(c1)Cc1sc(NC(=O)c3ccccc3Br)nc1-2 31.6 µM
